# Experimental data as given in the supplement of paper PMC11732987, “Enantioselective OTUD7B fragment discovery through chemoproteomics screening and high-throughput optimisation” (Communications Chemistry, 2025).
# Unmarked numbers belong to inactive results.
# Target: T1, USP22 (UniProt Q9UPT9)
# T1 sequence (whole entry): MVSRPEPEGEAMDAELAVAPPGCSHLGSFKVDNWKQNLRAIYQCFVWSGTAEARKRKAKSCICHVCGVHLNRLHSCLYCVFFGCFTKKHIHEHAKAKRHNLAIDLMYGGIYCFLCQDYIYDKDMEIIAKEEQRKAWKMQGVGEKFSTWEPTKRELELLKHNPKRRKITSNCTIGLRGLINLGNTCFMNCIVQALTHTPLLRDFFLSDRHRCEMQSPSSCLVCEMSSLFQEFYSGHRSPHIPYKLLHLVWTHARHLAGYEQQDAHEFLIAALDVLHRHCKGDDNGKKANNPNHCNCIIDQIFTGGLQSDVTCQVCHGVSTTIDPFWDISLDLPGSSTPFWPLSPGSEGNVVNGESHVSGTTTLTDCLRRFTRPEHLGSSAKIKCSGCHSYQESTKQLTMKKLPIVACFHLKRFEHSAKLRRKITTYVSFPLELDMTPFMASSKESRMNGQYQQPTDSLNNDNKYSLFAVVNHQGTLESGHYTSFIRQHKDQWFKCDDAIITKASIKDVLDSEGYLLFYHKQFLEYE
# Experiment: log2 ratio of Biotin-Ahx-Ub-VS probe labelling (fragment/DMSO); higher = less target engagement (more negative = stronger competition), active = hit call of the paper (q ≤ 0.05, log2 ratio ≤ -1)
# Settings: compound concentration: 200 uM; treatment time: 3 h
# Experimental: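 Competitive ABPP in HEK293T cell lysate. Lysates were treated with each chloroacetamide fragment at 200 µM for 3 h, then with Biotin-Ahx-Ub-VS (0.5 µM, 1 h), NeutrAvidin-enriched and analysed by diaPASEF LC-MS/MS. Protein LFQ was median-normalised; average log2 ratio is fragment/DMSO from an unpaired t-test (n=3 treated, n=44 DMSO). Hits: q ≤ 0.05, log2 ratio ≤ -1, unique peptides ≥ 2.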
row,Compound,log2 ratio of Biotin-Ahx-Ub-VS probe labelling
1,Cl.O=C(CCl)NCCN1CCc2ccccc21,-1.07 (active)
2,COc1cc(Cl)c(C)cc1NC(=O)CCl,-0.0389
3,Cc1cc(NC(=O)CCl)n(-c2ccccc2)n1,0.086
4,O=C(CCl)Nc1cc2c(cc1Cl)OCCO2,-0.112
5,O=C(CCl)N1CCOCC1C1CC1 (stereo not given),0.0159
6,Cc1cc(CC(C)NC(=O)CCl)n[nH]1 (stereo not given),0.128
7,Cl.O=C(CCl)N1CCn2cncc2C1,-0.0616
8,Cl.O=C(CCl)N1CCC(n2nc3ccccc3n2)CC1,-0.472
9,O=C(CCl)N1CCCC2CCCCC21 (stereo not given),-0.0228
10,O=C(CCl)N1CCC(O)(Cc2ccc(F)cc2)C1 (stereo not given),-0.265
11,CC1CCc2onc(CNC(=O)CCl)c2C1 (stereo not given),0.192
12,Cl.Cn1ncc2c1CC(NC(=O)CCl)CC2 (stereo not given),0.0984
13,Cl.Cn1cnc2cc(CNC(=O)CCl)ccc21,0.00285
14,O=C(CCl)NC(Cn1ccccc1=O)c1ccccc1 (stereo not given),0.298
15,CC(NC(=O)CCl)c1cccc(Cl)c1 (stereo not given),-0.146
16,CCC(NC(=O)CCl)c1ccc(Cl)cc1 (stereo not given),-0.735
17,Cc1noc(C)c1CNC(=O)CCl,-0.912
18,O=C(CCl)NCCc1ccc(F)cc1,0.0853
19,O=C(CCl)N1CCN(C(=O)Nc2ccccc2)CC1,0.14
20,O=C(CCl)NC1CCS(=O)(=O)c2ccccc21 (stereo not given),-0.0769

row,Compound,log2 ratio of Biotin-Ahx-Ub-VS probe labelling
1,Cc1ccccc1CN(C)C(=O)CCl,-0.0794
2,Cc1cccc(NC(=O)CCl)c1C,-0.267
3,O=C(CCl)NCCc1cccc2ccccc12,-0.385
4,O=C(CCl)N1CCCC1c1ccsc1 (stereo not given),-0.304
5,O=C(CCl)N1CCC(c2nc3ccccc3o2)CC1,-0.0192
6,Cc1ccccc1C1(CNC(=O)CCl)CCOCC1,-0.0958
7,Cc1ncc2c(n1)CCN(C(=O)CCl)C2,-0.119
8,Cc1nc(-c2cccc(NC(=O)CCl)c2)cs1,-0.0833
9,Cc1ccc(N(C(=O)CCl)C2C=CS(=O)(=O)C2)cc1 (stereo not given),0.0416
10,O=C(CCl)NCc1ccc2c(c1)OCO2,-0.126
11,Cc1cnc2[nH]cc(CCNC(=O)CCl)c2c1,-0.375
12,COc1cccc(CN(C)C(=O)CCl)c1,-0.426
13,O=C(CCl)N1CCc2ccccc2C(O)C1 (stereo not given),-0.345
14,NS(=O)(=O)c1ccc(Cl)c(NC(=O)CCl)c1,-0.46
15,CC(NC(=O)CCl)c1cccc2ccccc12 (stereo not given),-0.925
16,Cc1n[nH]c(=O)c2c(NC(=O)CCl)oc(C)c12,-0.281
17,Cc1n[nH]c2c1CN(C(=O)CCl)CC2,-0.846
18,C/C(=C\CNC(=O)CCl)c1cnn(C)c1.Cl,0.026
19,Cc1cccc2nc(CCNC(=O)CCl)cn12.Cl,0.075
20,O=C(CCl)NCC(=O)N1CCCC1,-0.00438
